High-throughput results from PubChem.
A selection: hits, their analogues and other compounds. The true share with any hit is near 3%.
HIF-2a inh = HIF-2a inhibition. 786-0 RCC cells HIF-2a reporter, luciferase luminescence, overnight. inhibition, % at 18.8 µM. actives 0.72% (n = 360,000);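 active means inhibition of the luminescence signal of 40% or more relative to plate controls, in a single-dose primary screen at 18.75 µM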
ABHD5 PLIN5 PPI = ABHD5-PLIN5 protein interaction inhibition; Q00G26+Q8WTS1; Split G. princeps luciferase complementation, luminescence, 4 h; inhibition, % at 4 µM; actives 0.78% (n = 360,000);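 active means inhibition above the mean inhibition across every tested compound plus 3 SD, cut at about 22% in these data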;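 further: 0% = DMSO only wells and the 100% control is not disclosed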
MITF TRPM1 inh = MITF TRPM1 promoter inhibition in SK-MEL-5 cells; actives 0.83% (n = 330,000); SK-MEL-5 TRPM1 promoter luciferase, 24 h; inhibition, % at 12.5 µM; AID 488899;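 active means mean inhibition across replicates of 60% or more, whatever share of single replicates reaches that level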
Peg3 prom inh = Peg3 promoter activity inhibition. HeLa PEG-Prom luciferase reporter, luminescence, overnight. inhibition, % at 20 µM. actives 1.7% (n = 360,000). AID 588405;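 active means inhibition of at least 50% at 20 µM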
CF NFkB block = cystic fibrosis NF-kB activation inhibition; actives 0.86% (n = 360,000); KKLEB NF-kB-GFP reporter, PAF-induced, GFP fluorescence overnight; AID 588850; inhibition, % at 5 µM;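 active means at least 50% inhibition at 5 µM, scaled per plate between neutral and stimulator controls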;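 further: PAF is a Pseudomonas aeruginosa culture filtrate used as stimulus; plate controls were PAF-stimulated DMSO wells for no effect and unstimulated DMSO wells for full effect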
KKLEB tox = CF airway cell cytotoxicity counter-screen. KKLEB CF airway cells viability, ATPlite luminescence, overnight; stronger effect = lower value; cells stimulated with P. aeruginosa culture filtrate. AID 602141. activity change (cytotoxicity), % at 5 µM. actives 0.36% (n = 360,000);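 active means corrected activity change at or below -50% at 5 µM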
ABHD5 PLIN5 conf = confirmation of human ABHD5-PLIN5 interaction inhibitors | AID 651612 | inhibition, % at 4 µM | shares compounds with ABHD5 PLIN5 PPI | biochemical ABHD5-PLIN5 interaction, luminescence | actives 67% (n = 2,200); in the data active means inhibition above about 23%;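 further: 0% = DMSO vehicle wells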
HNF4 counter = HNF4 split-luciferase signal hit, counter-screen | shares compounds with ABHD5 PLIN5 PPI | HNF4 dimerization, luminescence, biochemical | inhibition, % at 4 µM | actives 77% (n = 2,200) | AID 651674;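 active means mean inhibition across replicate wells exceeding the computed hit threshold, cut at about 13% in these data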;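 further: light from luciferase halves that rejoin when HNF4 fusion proteins dimerize; 0% = DMSO only wells and the 100% control is not given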
Target sequence (P41235 whole entry, looked up, the tested form may be a part): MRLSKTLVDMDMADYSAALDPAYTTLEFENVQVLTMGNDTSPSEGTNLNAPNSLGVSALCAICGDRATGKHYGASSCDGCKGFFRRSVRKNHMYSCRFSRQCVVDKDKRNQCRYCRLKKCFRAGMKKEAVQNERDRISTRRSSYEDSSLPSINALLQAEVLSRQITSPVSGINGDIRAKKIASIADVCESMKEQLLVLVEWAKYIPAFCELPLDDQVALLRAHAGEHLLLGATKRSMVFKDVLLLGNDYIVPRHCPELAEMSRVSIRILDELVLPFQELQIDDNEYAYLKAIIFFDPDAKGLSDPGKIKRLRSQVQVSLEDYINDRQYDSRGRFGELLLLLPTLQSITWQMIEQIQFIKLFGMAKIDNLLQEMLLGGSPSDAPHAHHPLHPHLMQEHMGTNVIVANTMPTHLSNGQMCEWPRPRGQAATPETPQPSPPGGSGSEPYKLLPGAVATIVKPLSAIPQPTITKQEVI
Numbers without * were called inactive; . = no result given; ! = not active in a repeat.

SMILES	HIF-2a inh	ABHD5 PLIN5 PPI	MITF TRPM1 inh	Peg3 prom inh	CF NFkB block	KKLEB tox	ABHD5 PLIN5 conf	HNF4 counter
CCOc1ccccc1C1N=C(c2ccc(OC)cc2)CC(c2ccccc2O)N1 (stereo not given)	-188	25*	-77	-71	11	-13	57*	48*
Cc1nc2ccccc2n1CC(O)Cn1c2ccccc2c2ccccc21 (stereo not given)	-11	29*	6	33	14	-10	9	25*
Cc1nc(C(C)NC(=O)c2cc(COc3ccc(C)c(C)c3)on2)c(C)s1 (stereo not given)	-243	29*	-71	-280	4	-9	2	10
C[C@@H]1C=C(C(=O)N2CCOCC2)O[C@H](OCc2ccc(CO)cc2)C1	-9	4	-14	-36	-10	-14	.	.
NC(c1ccccc1)c1cccnc1 (stereo not given)	24	1	0	7	4	15	.	.
COC(C/C=C\[C@H](O)COCc1ccccc1)OC	12	3	3	4	-36	10	.	.
CS(=O)(=O)c1ccc(Nc2nc(C(N)Cc3ccc(C(F)(F)F)cc3)cs2)cc1 (stereo not given)	7	12	.	27	38	-17	.	.
O=C(NCc1ccco1)/C(=C\c1cccnc1)NC(=O)c1ccccc1F	20	8	6	-2	-4	5	.	.
O=C(O)Cc1c[nH]c2ccc(O)cc12	8	38*	7	6	2	32	7	39*
Cc1ccoc1C(=O)Nc1cccc2ccccc12	-224	-7	-24	-139	5	-10	.	.
CCCCN1C(=O)/C(=C/C=C2\SCCN2C)SC1=S	-310	30*	-92	-281	-24	-3	25*	21*
Fc1ccc(/C=N/N2CCN(Cc3ccccc3)CC2)cc1	-91	-9	-17	-45	-7	8	.	.
Cc1ccnc(NC(=S)NC(=O)/C=C/c2ccco2)c1	-218	24*	-46	-261	12	-6	2	11
Cc1nc(CNC(=O)CC2C(=O)NCCN2Cc2ccoc2)nc2c1CCCC2 (stereo not given)	19	34*	-4	-1	-16	12	45*	34*
O=C(/C=C/c1ccccc1O)c1ccc(Cl)cc1	-38	58*	-1	-42	17	-11	94*	75*
COc1ccc(/C=C2\COc3ccccc3C2=O)cc1OC	-10	33*	8	95*	12	2	76*	71*
O=C(NCc1ccco1)c1cc2nc(-c3cccs3)cc(C(F)(F)F)n2n1	-36	23*	-11	-1	-6	-5	13	16*
Cc1ccc(-c2cc(C(=O)NCc3ccco3)c3ccccc3n2)s1	-73	35*	7	-24	-20	5	21	16*
Cc1cccc(CC(C)NC(=O)c2cc(COc3ccc(C)c(C)c3)on2)n1 (stereo not given)	-180	-5	-19	-181	-39	16	.	.
CNc1nc(N/N=C/c2cc([N+](=O)[O-])ccc2F)nc(Nc2ccccc2)n1	38	-3	7	20	39	-16	.	.
O=c1c2oc3ccccc3c2ncn1Cc1ccc(Cl)cc1	-6	-1	0	-12	2	10	.	.
CC(C)C[C@H]1CN([C@@H](Cc2ccc(O)cc2)CN2CCC[C@@H]2CN2C(=S)NC[C@@H]2Cc2ccccc2)C(=S)N1CC1CCCCCC1	-12	-1	.	-8	3	-6	.	.
COC(=O)/C(=C\c1cc(OC)c(OC)c(OC)c1)c1nc2ccccc2[nH]1	13	1	2	10	6	2	.	.
CCCN1C(=O)S/C(=C\c2ccc(N3CCOCC3)o2)C1=O	-178	74*	-57	-169	-7	12	54*	109*
N#C/C(=C\c1ccc(N2CCOCC2)o1)c1ccccc1	-260	76*	-89	-313	-40	14	37*	101*
SMILES	HIF-2a inh	ABHD5 PLIN5 PPI	MITF TRPM1 inh	Peg3 prom inh	CF NFkB block	KKLEB tox	ABHD5 PLIN5 conf	HNF4 counter
Cn1c(N=Nc2ccc(N3CCOCC3)cc2)[n+](C)c2ccccc21	-43	24*	7	-159	10	-10	21	39*
Cc1cccc(Nc2nc(-c3ccc(O)cc3O)cs2)n1	-348	-9	-38	-292	-54	9	.	.
O=c1[nH]c(/C=C\c2cccc(O)c2)nc(O)c1[N+](=O)[O-]	16	52*	12	3	-22	10	52*	43*
CC1=CCC2C(=O)N(c3ccccc3OC(=O)c3ccccc3F)C(=O)C2C1 (stereo not given)	-5	-3	4	-24	2	-12	.	.
CCN1C[C@@H]2[C@@H]3C(=O)N(C)C(=O)[C@@H]3[C@](Cc3ccccc3)(C(=O)OC)N2C1=NC1CCCCC1	-1	-6	0	4	0	-7	.	.
CC(C)(C)OC(=O)C[C@H]1C/C=C\C[C@H](CC(=O)N(CCO)Cc2ccccc2)C(=O)N[C@@H](c2ccccc2)COC1=O	6	-4	-2	12	-3	8	.	.
CN1CCN(C2=Cc3ccccc3Sc3cc(F)c(F)cc32)CC1	11	13	-27	15	5	-10	.	.
COC(C[C@@H]1O[C@H]1C(=O)COCc1ccccc1)OC	10	31*	12	13	15	-2	6	1
NC(=O)Cn1c(=O)n(Cc2ccco2)c(=O)c2c3c(sc21)CCCCC3	-12	62*	23	18	6	2	26*	41*
COc1cc(/C=C/C(=O)c2ccc(Cl)s2)cc(OC)c1O	27	38*	28	52*	42	-23	74*	38*
C#CCOCCOCCOCCNc1nc(N2CCN(C(=O)Cn3cc(CCCCN)nn3)CC2)nc(N2CCN(C(=O)Cn3cc(CC(C)O)nn3)CC2)n1 (stereo not given)	1	3	1	24	0	-6	.	.
CCC/C=C/c1ccc(CN2C(C)C(=O)N(Cc3cn(Cc4ccco4)nn3)CCS2(=O)=O)cc1 (stereo not given)	-3	7	.	14	20	-10	.	.
CC1CCN(S(=O)(=O)c2ccc(NC(=O)Cc3cccs3)cc2)CC1	4	33*	-6	-1	-4	0	44*	1
CCC(Oc1ccccc1OC)C(=O)Nc1ccc2c(c1)OCO2 (stereo not given)	-23	-5	5	-10	-9	1	.	.
COP(=O)(OC)C(Nc1ccc(C)cc1)c1ccc([N+](=O)[O-])cc1 (stereo not given)	-76	-4	6	-51	11	-9	.	.
